In the supplement of paper PMC8726507:

tested on: Plasmodium falciparum NF54-HGL (transmission to Anopheles stephensi); test: percentage of barcode signal found in uninfected mosquitoes (transmission-blocking activity); higher = stronger blocking of transmission to mosquito, active = 80 or more; settings: 10 µM; gametocyte preincubation time 24 h; readout time post-feed 8 days
Protocol: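 The mixture was fed to Anopheles stephensi in 96-well plates as blood meals tagged with DNA-barcoded Asaia bacteria. Eight days later, mosquitoes were classed infected or uninfected by luminescence (mean + 5 SD of unfed controls). Barcodes were quantified by Luminex MagPlex-TAG in the pooled uninfected and infected Asaia cultures, background-corrected, and the score is % of barcode signal in uninfected mosquitoes = 100*Iu/(Iu+Ii).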

Row | Compound | percentage of barcode signal found in uninfected mosquitoes
1 | Nc1ncnc2[nH]nc(Cc3cccc4ccccc34)c12 | 67.8% (inactive)
2 | Oc1c(I)cc(I)c2cccnc12 | -1.81% (inactive)
3 | CCCCc1ccc(NC(=O)Nc2ccc(O[C@H]3CCCC[C@@H]3N(C)c3ccccc3)c(F)c2)cc1 | 28.1% (inactive)
4 | Cc1noc(C)c1C(=O)N1CCCC(c2[nH]c3c(C)cccc3c2-c2ccncc2)C1 (stereo not drawn) | 69.1% (inactive)
5 | CC(Oc1ccccc1)C(=O)Nc1nc(-c2ccccn2)cs1 (stereo not drawn) | 84.2% (active)
6 | c1coc(CNc2nc(N3CCCCC3)nc3ccccc23)c1 | 38.7% (inactive)
7 | CCCNC(=O)N1CCC2(CC1)CC(=O)c1cc(C)ccc1O2 | 11.9% (inactive)
8 | CCCn1c(CNc2ccccc2O)nc2ccccc21 | 34.7% (inactive)
9 | O=C(Cn1ccnc1[N+](=O)[O-])NCc1ccccc1 | 70% (inactive)
10 | CC(C)C(NC(=O)Cc1cccc2ccccc12)C(=O)Nc1cccc(C#N)c1 (stereo not drawn) | 53.4% (inactive)
11 | O=C(NC1CCCCC1)N1CCN(Cc2ccc3c(c2)OCO3)CC1 | -0.671% (inactive)
12 | CS(=O)(=O)N1CCC(CCn2nc(Cc3cccc4ccccc34)c3c(N)ncnc32)CC1 | 45.3% (inactive)
13 | CC(C)(C)OC(=O)N1CCC(Cn2nc(-c3cnc4ccccc4c3)c3c(N)ncnc32)CC1 | 24.4% (inactive)
14 | CC(C)(C)n1nc(-c2ccccc2)c2c(N)ncnc21 | -3.29% (inactive)
15 | O=C(C1CCCCC1)N1CC(=O)N2CCc3ccccc3C2C1 (stereo not drawn) | 51.6% (inactive)
16 | Cc1ccc2nc(Cl)c(CNCc3cccs3)cc2c1 | 7.16% (inactive)
17 | Cc1nn2c(=O)c3c([nH]c2c1-c1ccc(Cl)cc1)CCCC3 | 40.4% (inactive)
18 | Cc1cc2ccccc2n1CC(=O)N1CC(C(=O)N2CCCCC2)Oc2ccccc21 (stereo not drawn) | 34.8% (inactive)
19 | COc1ccc(OC(C)C(=O)Nc2ccc(Cl)cc2C)cc1 (stereo not drawn) | -0.09% (inactive)
20 | CN1CCCC1CCO[C@](C)(c1ccccc1)c1ccc(Cl)cc1 (stereo partly drawn) | 87.8% (active)

same assay, conditions: 20 µM; gametocyte preincubation time 24 h; readout time post-feed 8 days

Row | Compound | percentage of barcode signal found in uninfected mosquitoes
21 | COc1cc(Br)cc2cc(C(=O)Nc3cccc(C(F)(F)F)c3)c(=O)oc12 | 19.3% (inactive)
22 | CCc1ccccc1-n1c(C)cn2c3c(=O)n(C(C(=O)OC)C(C)C)c(=O)n(C)c3nc12 (stereo not drawn) | 54.1% (inactive)
23 | O=C(NCCc1ccn(-c2ccccc2)n1)C1CCCCC1 | 3.62% (inactive)
24 | Cc1ccc(-c2cc(C(=O)Nc3cccnc3)c3cc(Br)ccc3n2)cc1 | 42.5% (inactive)
25 | O=C(NCCc1ccccc1)c1cc(-c2cccnc2)cnc1NCC1CC1 | 2.28% (inactive)
26 | Cc1cc(Nc2ccc(C(F)(F)F)cc2)n2ccnc2n1 | -1.06% (inactive)
27 | NC(CC(=O)c1ccc(Cl)cc1Cl)C(Cl)(Cl)Cl (stereo not drawn) | 86.9% (active)
28 | Cn1ccnc1CNCCS(=O)(=O)c1cccc(Nc2ccc(-c3cccc(F)c3)cn2)c1 | 0.967% (inactive)
29 | CCOc1ccccc1NC(C)C(=O)Nc1cc(C(F)(F)F)ccc1N1CCOCC1 (stereo not drawn) | 40.9% (inactive)
30 | CCc1ccc([C@@H]2C[C@H](C(F)(F)F)n3ncc(C(=O)NCc4ccc(OC)cc4)c3N2)cc1 | 8.67% (inactive)
31 | CC1(COc2ccc(N3CCC(Oc4ccc(OC(F)(F)F)cc4)CC3)cc2)Cn2cc([N+](=O)[O-])nc2O1 (stereo not drawn) | 39.6% (inactive)
32 | OC[C@H]1O[C@@H](n2c3ccc(Cl)cc3c3c(-c4cc5ccccc5o4)ncnc32)C(O)[C@H]1O (stereo partly drawn) | 8.88% (inactive)
33 | c1ccc(-c2nc(NC3CCCCC3)cc(C3CC3)n2)nc1 | 99.2% (active)
34 | O=C(Nc1ccc(C(F)(F)F)c(C(F)(F)F)c1)c1cc(Cl)ccc1O | 69.4% (inactive)
35 | CC(C)(C)CN1C(=O)C(c2ccccc2)(c2ccccc2)N=C1N | 13.8% (inactive)
36 | CCOc1ccc(OCC(=O)Nc2cc(C)cc(C)c2)cc1 | 17.5% (inactive)
37 | Nc1ccc(C(=O)Nc2ccc(-c3nc4ccccc4o3)cc2)cc1 | -0.842% (inactive)
38 | CC(C)(C)c1ccc(N[C@@H]2CCCC[C@H]2NC(=O)c2ccco2)cc1 | 31.3% (inactive)
